Assay results from PubChem BioAssay (Tox21).
Records with an inconclusive call do not appear. Activity calls are given as the source filed them. Unless noted, calls come from the whole dose curve; as a rule, active = well fitted curve in the direction sought with a large enough effect in the repeat runs; inconclusive = weak or mixed curves; inactive = no such curve, though single readings can be large; an effect the other way counts as inactive or inconclusive.

Assays:
[1] = molecular target: Retinoic acid receptor RXR-alpha (Homo sapiens) (UniProt P19793); assay: qHTS assay to identify small molecule agonists of the RXR signaling pathway (AID 1159527; calls by dose curve; note: nearly all actives have a fitted effect of over 35% in size)
Method in brief: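 Agonist mode; 9-cis retinoic acid positive control. HEK 293T UAS-bla reporter cells, 2% charcoal-stripped FBS, 16 hr compound exposure at 37 C/5% CO2. LiveBLAzer B/G FRET substrate 2 hr RT; ex 405, em 460/530 nm.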

[2] = qHTS assay to identify small molecule agonists of the RXR signaling pathway - cell viability counter screen (AID 1159529); note: series mostly up to about 77 µM; nearly all actives have a fitted effect of over 50% in size
Method in brief: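 Luminescence from CellTiter-Glo (30 min, RT) measured viability in the same wells as the beta-lactamase reporter readout. Cells: GeneBLAzer RXR-alpha HEK 293T, 2% charcoal-stripped FBS. Compound exposure 16 hr, 37 C.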

[3] = qHTS assay to identify small molecule antagonists of the estrogen related receptor (ERR) signaling pathway from Tox21 library - cell viability counter screen (AID 1224834); note: nearly all actives have a fitted effect of over 30% in size; note: potency is the fitted concentration of half-maximal effect
Method in brief: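 Fluorescence from CellTiter-Fluor gives the viability read-out, taken 30 min after reagent addition. Before that, ERR cells seeded 6 h earlier were incubated with compounds for 17.5 h at 37 C.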

[4] = molecular target: Luciferin 4-monooxygenase (Photinus pyralis) (UniProt P08659); assay: qHTS assay to identify small molecule inhibitors of firefly luciferase (AID 1224835); note: nearly all actives have a fitted effect of over 25% in size; note: potency is the fitted concentration of half-maximal effect
Method in brief: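 Biochemical qHTS: compounds run as interplate titrations against purified firefly enzyme, with D-luciferin and ATP each at its KM concentration. Light output recorded by CCD imaging.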

[5] = qHTS assay to identify small molecule agonists of the constitutive androstane receptor (CAR) signaling pathway - cell viability counter screen (AID 1224836); note: nearly all actives have a fitted effect of over 45% in size; note: potency is the fitted concentration of half-maximal effect
Method in brief: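 Viability read-out: CellTiter-Fluor fluorescence after 23 h compound exposure at 37 C/5% CO2 in double-stable HepG2-CYP2B6-hCAR cells, with PK11195 present at 0.75 uM final; compounds tested in 15-point titration.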

[6] = qHTS assay to identify small molecule antagonists of the constitutive androstane receptor (CAR) signaling pathway - cell viability counter screen (AID 1224837); note: nearly all actives have a fitted effect of over 45% in size; note: potency is the fitted concentration of half-maximal effect
Method in brief: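 HepG2-CYP2B6-hCAR cells, 2500/well, 4 hr pre-incubation; compound titration, 15 conc.; CITCO 50 nM final; 23 hr, 37 C/5% CO2; CellTiter-Fluor, fluorescence intensity.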

[7] = molecular target: Nuclear receptor subfamily 1 group I member 3 (Homo sapiens) (UniProt Q14994); assay: qHTS assay to identify small molecule antagonists of the constitutive androstane receptor (CAR) signaling pathway (AID 1224838);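 note: HepG2 cells stably expressing hCAR with CYP2B6 luciferase reporter stimulated by CITCO; nearly all actives have a fitted effect of over 40% in size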
Method in brief: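 HepG2-CYP2B6-hCAR cells; 4 h pre-incubation; cpd (15 conc) + CITCO 50 nM final; 24 h, 37 C/5% CO2; ONE-Glo, luminescence.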

[8] = molecular target: Nuclear receptor subfamily 1 group I member 3 (Homo sapiens) (UniProt Q14994); assay: qHTS assay to identify small molecule agonists of the constitutive androstane receptor (CAR) signaling pathway (AID 1224839); note: nearly all actives have a fitted effect of over 15% in size; note: potency is the fitted concentration of half-maximal effect
Method in brief: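 Luminescence read-out (ONE-Glo, 30 min, room temperature) from double-stable HepG2-CYP2B6-hCAR cells exposed 24 h to 15-point compound series in presence of 0.75 uM PK11195 final.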

[9] = qHTS assay to identify small molecule antagonists of the estrogen related receptor signaling pathway with the pleiotropic PPARgamma coactivator (PGC) from Tox21 10K library - cell viability counter screen (AID 1224840; active = well fitted cell-killing curve with a large enough effect in the repeat runs, not every such curve was filed as active; note: nearly all actives have a fitted effect of over 40% in size)
Method in brief: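 PGC/ERR cells, 2,000/well; 6 h pre-incubation 37 C/5% CO2; cpd in DMSO via pin tool; 17.5 h 37 C; CellTiter-Fluor, 30 min; fluorescence.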

[10] = qHTS assay to identify small molecule antagonists of the estrogen related receptor signaling pathway with the pleiotropic PPARgamma coactivator (PGC) from Tox21 10K library (AID 1224841; call rule not given here; note: series mostly up to about 92 µM; actives are mostly falling curves and most rising ones were filed inactive; nearly all actives have a fitted effect of over 50% in size)
Method in brief: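 PGC/ERR cell line, 2,000 cells/well; 6 h pre-incubation 37 C/5% CO2; compounds (DMSO) pinned in; 18 h, 37 C; One-Glo, 30 min RT; luminescence.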

[11] = qHTS assay to identify small molecule agonists of the estrogen related receptor signaling pathway with the pleiotropic PPARgamma coactivator (PGC) from Tox21 10K library (AID 1224842); note: nearly all actives have a fitted effect of over 15% in size
Method in brief: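 PGC/ERR reporter cell line, 2,000 cells per well, incubated 6 h at 37 C before 23 nL compound in DMSO was added. After 18 h at 37 C, One-Glo luminescence read following 30 min at room temperature.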

[12] = qHTS assay to identify small molecule antagonists of the retinoic acid receptor (RAR) signaling pathway (AID 1159552; note: nearly all actives have a fitted effect of over 50% in size)
Method in brief: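 Luminescence from a RARE luciferase reporter in C3RL4 cells served as read-out. Cells received compounds together with 1 uM final retinol and incubated 6 hr at 37 C before detection reagent was added for 30 min at room temperature.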

[13] = qHTS assay to identify small molecule agonists of the retinoic acid receptor (RAR) signaling pathway (AID 1159553)
Method in brief: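 Luminescence from a RARE-driven luciferase reporter in C3RL4 cells served as the read-out, measured after 30 min with detection reagent at room temperature. Compounds in DMSO were applied for 6 hr at 37 C following overnight seeding.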

[14] = qHTS assay to identify small molecule antagonists of the estrogen related receptor (ERR) signaling pathway - cell viability counter screen (AID 1224818);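 note: series mostly up to about 46 µM; viability measured after 17.5 h of compound exposure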
Method in brief: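 Multiplexed counter screen to separate cytotoxic compounds from true ERR modulators. ERR cells received DMSO-dissolved compounds after a 6 h pre-incubation, were exposed 17.5 h at 37 C, then assayed with CellTiter-Fluor fluorescence.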

[15] = qHTS assay to identify small molecule antagonists of the estrogen related receptor (ERR) signaling pathway (AID 1224819;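 note: luminescence from an ERR-driven luciferase reporter measured with One-Glo reagent; series mostly up to about 46 µM; nearly all actives have a fitted effect of over 50% in size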)
Method in brief: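 Seed ERR cells 2,000/well; rest 6 h at 37 C/5% CO2; pin compounds in DMSO; incubate 18 h at 37 C; add One-Glo; wait 30 min at room temperature; measure luminescence.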

[16] = qHTS assay to identify small molecule agonists of the estrogen related receptor (ERR) signaling pathway (AID 1224820)
Method in brief: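 Quantitative HTS of the LOPAC library used NTP ERR reporter cells treated 18 h at 37 C. Signal is luminescence after One-Glo addition and a 30 min room-temperature incubation.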

[17] = system: estrogen-related receptor alpha (ERRalpha) with PGC-1alpha coactivator, human; assay: qHTS assay to identify small molecule antagonists of the estrogen related receptor signaling pathway with the pleiotropic PPARgamma coactivator (PGC) (AID 1224821; calls by dose curve)
Method in brief: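 Quantitative HTS for antagonism: PGC/ERR cells received compounds after 6 h attachment and were incubated 18 h at 37 C, with luminescence (One-Glo) as the endpoint.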

[18] = qHTS assay to identify small molecule antagonists of the estrogen related receptor signaling pathway with the pleiotropic PPARgamma coactivator (PGC) cell viability counter screen (AID 1224822; note: series mostly up to about 46 µM)
Method in brief: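 Cells: PGC/ERR, 2,000/well, 1536-well format. Pre-incubation 6 h, 37 C/5% CO2. Compound exposure 17.5 h, 37 C. Detection: CellTiter-Fluor, 30 min, fluorescence.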

[19] = qHTS assay to identify small molecule agonists of the estrogen related receptor signaling pathway with the pleiotropic PPARgamma coactivator (PGC) (AID 1224823)
Method in brief: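 Cell-based luciferase assay in the NTP-supplied PGC/ERR line, 2,000 cells/well; 18 h compound exposure at 37 C, luminescence after One-Glo.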

Measured: Potency

Nuclear receptor subfamily 1 group I member 3 (Homo sapiens), sequence (Q14994 whole entry, looked up): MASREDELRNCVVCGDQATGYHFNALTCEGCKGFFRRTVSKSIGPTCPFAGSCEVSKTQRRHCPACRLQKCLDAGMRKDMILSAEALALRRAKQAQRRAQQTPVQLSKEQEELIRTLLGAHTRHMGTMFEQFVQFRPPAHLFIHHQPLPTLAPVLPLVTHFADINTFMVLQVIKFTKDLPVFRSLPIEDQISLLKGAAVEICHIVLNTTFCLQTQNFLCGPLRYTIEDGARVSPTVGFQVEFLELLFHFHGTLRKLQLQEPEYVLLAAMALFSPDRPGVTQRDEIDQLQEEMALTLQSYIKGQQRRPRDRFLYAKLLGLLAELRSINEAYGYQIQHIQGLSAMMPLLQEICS
Retinoic acid receptor RXR-alpha (Homo sapiens), sequence (P19793 whole entry, looked up): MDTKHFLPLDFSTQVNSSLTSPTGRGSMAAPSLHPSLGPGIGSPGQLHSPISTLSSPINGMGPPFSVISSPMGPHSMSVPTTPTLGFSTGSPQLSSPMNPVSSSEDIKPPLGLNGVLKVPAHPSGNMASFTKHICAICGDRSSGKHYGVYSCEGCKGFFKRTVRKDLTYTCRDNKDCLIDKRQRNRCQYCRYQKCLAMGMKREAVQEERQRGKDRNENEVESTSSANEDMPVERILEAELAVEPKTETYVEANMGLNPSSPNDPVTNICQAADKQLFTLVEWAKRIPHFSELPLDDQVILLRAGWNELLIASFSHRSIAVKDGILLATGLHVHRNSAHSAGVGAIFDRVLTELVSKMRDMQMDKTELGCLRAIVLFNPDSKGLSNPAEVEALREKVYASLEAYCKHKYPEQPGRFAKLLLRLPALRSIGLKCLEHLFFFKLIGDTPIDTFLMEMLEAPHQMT
Luciferin 4-monooxygenase (Photinus pyralis), sequence (P08659 whole entry, looked up): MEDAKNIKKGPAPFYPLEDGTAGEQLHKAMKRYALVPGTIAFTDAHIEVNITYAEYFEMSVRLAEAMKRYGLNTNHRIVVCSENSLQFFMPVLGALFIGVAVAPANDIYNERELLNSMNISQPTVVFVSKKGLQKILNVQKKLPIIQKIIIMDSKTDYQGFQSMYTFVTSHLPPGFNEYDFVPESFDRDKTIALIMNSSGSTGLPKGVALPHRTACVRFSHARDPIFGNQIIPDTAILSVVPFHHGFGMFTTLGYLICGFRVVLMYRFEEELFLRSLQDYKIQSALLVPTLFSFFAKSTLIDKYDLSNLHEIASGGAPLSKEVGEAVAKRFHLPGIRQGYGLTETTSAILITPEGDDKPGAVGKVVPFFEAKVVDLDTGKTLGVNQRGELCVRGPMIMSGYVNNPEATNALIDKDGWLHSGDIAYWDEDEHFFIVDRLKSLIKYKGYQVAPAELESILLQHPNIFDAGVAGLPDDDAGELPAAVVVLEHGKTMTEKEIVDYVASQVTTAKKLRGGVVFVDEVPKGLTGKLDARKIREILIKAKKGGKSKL

COc1cc(C(=S)N2CCOCC2)cc(OC)c1OC
inactive: [1] | [2] | [3] | [4] | [5] | [6] | [7] | [8] | [9] | [10]

CC1(C)S[C@@H]2[C@H](N=CN3CCCCCC3)C(=O)N2[C@H]1C(=O)O
inactive: [1] | [2] | [3] | [4] | [5] | [6] | [7] | [8]

COc1nccnc1NS(=O)(=O)c1ccc(N)cc1
not listed: [12] | [13] | [14] | [15] | [16] | [17] | [18] | [19]
inactive: all other assays above

CC(C)(C)OC(=O)c1ccc(O)cc1
inactive: [1] | [2] | [12] | [3] | [5] | [6] | [7] | [9] | [11]
active: [4] 39.9 µM | [8] 24.3 µM

Cc1c(I)c(=O)n(-c2ccccc2)n1C
inactive: [1] | [2] | [3] | [4] | [5] | [6] | [7] | [8] | [11]

COCCOCCOCCOCCOCCO
inactive: [1] | [2] | [3] | [4] | [5] | [7] | [8] | [9] | [10] | [11]

C=C1CC/C=C(\C)CC[C@@H]2[C@@H]1CC2(C)C
inactive: [1] | [2] | [3] | [4] | [5] | [7] | [8] | [9] | [10]

NS(=O)(=O)c1ccc(NC(=O)CCC(=O)O)cc1
inactive: [1] | [2] | [3] | [4] | [5] | [6] | [7] | [8]

O=C(O)CCSSCCC(=O)O
inactive: [1] | [2] | [12] | [3] | [4] | [5] | [7] | [8] | [9]

C=Cc1ccccn1
inactive: [1] | [2] | [13] | [4] | [5] | [6] | [7] | [8]

Cc1ccc2ccc(Cl)cc2n1
inactive: [1] | [2] | [12] | [13] | [5] | [8] | [9]

CCN(CC)CC(=O)Nc1c(C)cccc1C
not listed: [4] | [7] | [8] | [12]
inactive: all other assays above

CCCCNC1CC(C)(C)NC(C)(C)C1
inactive: [1] | [2] | [4] | [5] | [6] | [7] | [8] | [9] | [10]

CCCC/C=C\CCCCCCCCCC=O
inactive: [1] | [2] | [4] | [5] | [6] | [7] | [8] | [10]

CCN1CCc2nc(N)oc2CC1
inactive: [1] | [2] | [14] | [18] | [3] | [4] | [5] | [7] | [8] | [9]

CC(C)(C)c1nnc(NS(=O)(=O)c2ccc(N)cc2)s1
inactive: [1] | [2] | [3] | [4] | [5] | [6] | [7] | [8] | [9]

COCCOC(=O)C1=C(C)NC(C)=C(C(=O)OC(C)C)C1c1cccc([N+](=O)[O-])c1 (centres undefined)
inactive: [1] | [2] | [14] | [4] | [5] | [6] | [7] | [9]

OCCN(CCO)c1cccc(Cl)c1
inactive: [1] | [2] | [3] | [4] | [5] | [6] | [7] | [8] | [9]

CC(=O)Nc1ccc(S(=O)(=O)Nc2ccc([N+](=O)[O-])cc2)cc1
inactive: [1] | [2] | [4] | [7] | [8]
active: [3] 23.7 µM

O=P(O)(O)OP(=O)(O)O
inactive: [1] | [2] | [13] | [5] | [6] | [7] | [8]

COc1ccc2c(c1OC)C(=O)O[C@@H]2[C@H]1c2c(cc3c(c2OC)OCO3)CCN1C
inactive: [1] | [2] | [15] | [16] | [17] | [19] | [4] | [7] | [10]
active: [3] 11.9 µM | [5] 8.41 µM | [6] 10.6 µM

Cc1ccsc1/C=C/C1=NCCCN1C
inactive: [1] | [2] | [3] | [4] | [5] | [6] | [7] | [8]

CC(=O)NCCCCCC(=O)O
inactive: [1] | [2] | [3] | [4] | [5] | [6] | [7] | [8] | [9]

COc1ccc(OC)c(Cl)c1
not listed: [10] | [13] | [14] | [15] | [16] | [17] | [18] | [19]
inactive: all other assays above

C=CCCCCCCCCCCCC
inactive: [1] | [2] | [3] | [4] | [5] | [6] | [7] | [8]

CC(=O)/C=C/C1C(C)=CCC(C)C1(C)C (centres undefined)
inactive: [1] | [2] | [3] | [4] | [5] | [6] | [7] | [8] | [9] | [10]
